# Screening data from PubChem.
# The entries come from a sample that favours hits as a whole.
# PD-1 reverse act: activators reversing PD-1 mediated T-cell inhibition, primary screen, luminescence, primary human CD4 T cells, PD-L1 beads; AID 2316, 2010; activation, % (concentration not given with the values); CellTiter-Glo 96 h; 29,000 tested, under 10 active; call rule not given here;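 further: 0% = median vehicle wells and 100% = positive control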
# NOMO-1 viab: NOMO-1 AML cell viability reduction, primary screen, STK33 inhibitor project, CellTiter-Glo luminescence | inhibition, % (no concentration beside the values) | NOMO-1 AML viability, 72 h | 37,000 tested, 7.5% active | AID 2330, 2010; in the data active means inhibition above about 80%; inconclusive means no clear call, values can overlap the other calls
# STK33 inh: STK33 kinase inhibitors, primary screen, biochemical, luminescence, ADP-Glo, MBP substrate. Serine/threonine-protein kinase 33 (Homo sapiens), Q9BYT3. 27,000 tested, 0.44% active. inhibition, % at 12.5 µM; in the data active means inhibition above about 20%; inconclusive means no clear call, values can overlap the other calls
# Target sequence (Q9BYT3 whole entry, looked up): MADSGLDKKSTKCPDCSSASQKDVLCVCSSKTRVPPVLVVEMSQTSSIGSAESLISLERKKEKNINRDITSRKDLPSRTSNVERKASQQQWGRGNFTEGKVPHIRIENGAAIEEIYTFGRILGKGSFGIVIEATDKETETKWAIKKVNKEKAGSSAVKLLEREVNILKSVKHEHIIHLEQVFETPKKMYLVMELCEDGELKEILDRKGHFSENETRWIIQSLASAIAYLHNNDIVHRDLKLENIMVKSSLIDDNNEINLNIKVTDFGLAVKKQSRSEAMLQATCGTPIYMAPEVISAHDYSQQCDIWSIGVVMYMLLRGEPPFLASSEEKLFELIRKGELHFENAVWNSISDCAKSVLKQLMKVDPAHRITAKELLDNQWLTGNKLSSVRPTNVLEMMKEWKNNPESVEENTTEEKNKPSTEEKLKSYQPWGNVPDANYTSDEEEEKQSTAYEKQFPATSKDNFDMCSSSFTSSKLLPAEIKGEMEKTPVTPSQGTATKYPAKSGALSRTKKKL
# An asterisk follows results filed as active; ? = inconclusive; . = no result shown.
SMILES,PD-1 reverse act,NOMO-1 viab,STK33 inh
COC(=O)CNS(=O)(=O)c1ccccc1[N+](=O)[O-],.,112*,-2
C[C@H](CO)N1C[C@H](C)[C@@H](CN(C)S(=O)(=O)c2ccccc2)Oc2ccc(NC(=O)Nc3ccc(C(F)(F)F)cc3)cc2C1=O,-2,69,-3
Cc1ccc(-c2nn(CC(=O)Nc3ccc(C)cc3C)c(=O)c3ccccc23)cc1,-3,111*,0
CCCC(O)c1c(O)cccc1C1(O)CC(=O)C/C1=C\C(O)CC(=O)O (stereo not given),-15,121*,-4
C[C@H]1CN([C@@H](C)CO)C(=O)c2cc(NC(=O)Cc3cn(C)c4ccccc34)ccc2O[C@@H]1CN(C)Cc1ccc(-c2ccccc2)cc1,-2,60,.
C[C@H]1CN([C@@H](C)CO)C(=O)Cc2cc(NC(=O)Nc3cccc4ccccc34)ccc2O[C@H]1CN(C)C,-1,-6,-1
NC(=O)c1c(NC(=O)C2CC(=O)N(c3ccccc3)C2)sc2c1CCCC2 (stereo not given),.,23,0
COc1cccc(NC(=O)c2ccc(OC(=S)N3CCC(C)CC3)cc2)c1,1,56,.
O=C(O)CSc1nnc2n(CCc3ccccc3)c(=O)c3c4c(sc3n12)CCCC4,.,1,-1
O=c1[nH]nc(SCc2ccccc2)n1-c1ccc(OCc2ccccc2)cc1,0,32,.
CN(C)CCNc1nc(-c2noc(NCCN(C)C)n2)no1,1,-31,.
Cc1ccc(S(=O)(=O)N(C)C[C@@H]2Oc3ccc(NC(=O)Nc4ccc(C(F)(F)F)cc4)cc3C(=O)N([C@H](C)CO)C[C@@H]2C)cc1,-2,115*,0
C[C@@H]1CN([C@H](C)CO)C(=O)c2cccc(NC(=O)Nc3ccc(F)cc3)c2O[C@H]1CN(C)CC1CC1,.,57,.
C[C@H](CO)N1C[C@H](C)[C@H](CN(C)Cc2ccc(-c3ccccc3)cc2)Oc2c(NC(=O)Nc3ccc(F)cc3)cccc2C1=O,.,70,.
O=S(=O)(c1cccc(-c2nnc(-c3ccccc3)o2)c1)N1CCCC1,-1,59,.
CC(=O)N1c2ccccc2C(=O)C1NC(N)=S (stereo not given),0,23,.
O=C(/C=C/Sc1ccc(Cl)cc1)c1ccccc1,-6,123*,.
C[C@H](CO)N1C[C@H](C)[C@H](CN(C)CC2CC2)Oc2ccc(NC(=O)CCCCCC(=O)Nc3ccccc3N)cc2CC1=O,-1,140*,.
OC[C@H]1O[C@@H](n2cnc3c(NCc4ccco4)ncnc32)[C@H](O)[C@@H]1O,.,108*,-1
Cc1cc(I)cnc1NC(=O)COc1ccc([N+](=O)[O-])cc1,1,4,-1
CSC(=NC#N)/N=c1/nc(SC)n(C)n1C,0,-6,.
C/C1=C/CCC2=CC(OC2=O)C(C)(C)/C=C/C1=O (stereo not given),-9,119*,3
O=C(CSc1ncccn1)Nc1ccc(I)cc1,0,2,-3
O=C(O)c1cccc(NC(=O)c2cc(S(=O)(=O)N3CCOCC3)c(Cl)cc2Cl)c1,.,.,0
COc1ccc(-c2nnc(SCC(=O)Nc3ccc(Br)cc3C(C)C)o2)cc1,3,-6,1
SMILES,PD-1 reverse act,NOMO-1 viab,STK33 inh
C[C@@H]1CN([C@@H](C)CO)C(=O)c2cccc(NC(=O)Nc3ccc4c(c3)OCO4)c2O[C@@H]1CN(C)Cc1ccc(-c2ccccc2)cc1,-5,116*,.
COC(=O)c1ccccc1NC(=O)CN(C)S(=O)(=O)c1ccc(F)cc1,3,5,?
Cc1ccc(S(=O)(=O)N(C)C[C@H]2Oc3ccc(NC(=O)Nc4ccc(C(F)(F)F)cc4)cc3C(=O)N([C@@H](C)CO)C[C@H]2C)cc1,-2,119*,5
C[C@@H]1CN([C@@H](C)CO)C(=O)Cc2cc(NC(=O)C3CCCCC3)ccc2O[C@@H]1CN(C)Cc1ccc(Oc2ccccc2)cc1,.,95*,.
CC(C)N(CCC#N)S(=O)(=O)c1ccccc1[N+](=O)[O-],.,-3,1
CCC(C)CCCCCCCCC1CC(=O)NC(CCC(N)=O)C(=O)NC(CC(C)C)C(=O)NC(CC(C)C)C(=O)NC(C(C)C)C(=O)NC(CC(=O)O)C(=O)NC(CC(C)C)C(=O)NC(C(C)C)C(=O)O1 (stereo not given),1,111*,-8
COc1ccc(S(=O)(=O)Nc2ccc3c(c2)C(=O)N([C@H](C)CO)C[C@H](C)[C@H](CN(C)Cc2ccc(-c4ccccc4)cc2)O3)cc1,3,24,.
